In PubChem BioAssay AID2685 (National Center for Advancing Translational Sciences (NCATS), 2010):
In all, about 320,000 compounds went through this assay and about 2,100 (0.66%) were called active. About 53% were inconclusive and are not listed. Calls follow the shape of the dose curve; as a rule, active = well fitted inhibition curve with a large enough effect in the signal ratio, with a control signal flat (not every such curve was filed as active); inconclusive = small, poorly fitted or top-dose-only effect, or effect the other way, or a change in a side signal; inactive = flat fitted curve, though single readings scatter; the % refers to the signal ratio. For the sample, actives were picked, then their nearest neighbours and some compounds at random.

test: qHTS Assay for Lipid Storage Modulators in Drosophila S3 Cells; settings: BODIPY lipid droplet fluorescence, 18-24 h, cells fed with added oleic acid; cell number change: measured here: cell count max response; series mostly up to 46.1 µM;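 as to cell number change: cells counted by Cell Tracker Red CMTPX staining in the red channel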; as to lipid storage change, negative = inhibition: % is scaled to controls: 0 for no effect and ±100 for the full control effect
Outline: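 Laser-scanning cytometry quantifies lipid droplet accumulation (500–530 nm total intensity; droplet/cell object ratio) in oleic acid-fed (400 uM added) Drosophila S3 cells treated with a concentration series. 20 uM Triacsin C defined 100% inhibition.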
Potency is read from the fitted curve at half-maximal effect.

Row | Compound | Potency | cell number change | lipid storage change, negative = inhibition | outcome
1 | Cc1ccc2c(CC(=O)OCc3cc(=O)n4c(n3)sc3ccccc34)coc2c1 | inactive | -0.183% |  | 
2 | CC(C)c1ccc(OCC(=O)NC(C)c2ccccc2)cc1 (stereo not given) | inactive | -6.3% |  | 
3 | COc1ccc2oc(=N)c(C(=O)NCc3ccccc3)cc2c1 | inactive | 8.47% |  | 
4 | Cc1cc2oc(=O)sc2cc1NS(=O)(=O)c1ccccc1 | 7.31 µM (active) | 5.22% |  | 
5 | Cc1c(C)c2ccc(OCC(=O)Nc3ccccn3)c(C)c2oc1=O | inactive | 15.9% |  | 
6 | O=C(CN1C(=O)S/C(=C/c2ccc(N3CCOCC3)cc2)C1=O)N1CCOCC1 | inactive | 13.3% |  | 
7 | CCN1CCN(c2ccccc2NC(=O)C(C)Oc2ccc(C(C)=O)cc2)CC1 (stereo not given) | 18.4 µM (active) | -13.7% |  | 
8 | COc1ccc(N2CCN(c3nc4ccccn4c(=O)c3C=O)CC2)cc1 | 4.61 µM (active) | 25.2% |  | 
9 | O=C(Nc1ccc(F)cc1)c1cccc(N2C(=O)C3C4C=CC(C4)C3C2=O)c1 (stereo not given) | inactive | -17.9% |  | 
10 | O=C(Cc1ccccc1)NC1CCN(C(=O)NCc2ccccc2)CC1 | inactive | -0.661% |  | 
11 | CCOc1ccc(S(=O)(=O)Nc2nc3ccccc3nc2-n2ccc(=NC(=O)c3ccccc3C)cc2)cc1 | inactive | -0.599% |  | 
12 | Cc1cc(Cl)c2oc(C(=O)N(C)CCc3cnn(C)c3)c(C)c2c1 | inactive | -0.298% |  | 
13 | CCOc1ccc(NC(=S)N2C3CCCC2CC(NC(=O)C2CC2)C3)cc1 (stereo not given) | inactive | 11.2% |  | 
14 | COc1ccc(-n2c(=O)cc(N3CCN(Cc4ccccc4)CC3)[nH]c2=O)cc1 | inactive | -3.15% |  | 
15 | CCOc1ccc(Cn2nnc(C(=O)NCCc3ccccc3)c2N)cc1 | inactive | -4.24% |  | 
16 | COc1ccc(NC(=O)C(=O)Nc2cccc3cccnc23)cc1OC | inactive | 32.1% |  | 
17 | COc1ccc(C)cc1NC(=O)CSc1nc2scc(C)c2c(=O)[nH]1 | inactive | 10.8% |  | 
18 | Cc1ccc(C(=O)OCC(=O)NCCNC(=O)COC(=O)c2ccc(C)o2)o1 |  | 26.3% |  | inactive [at 0.0737 µM]
19 | CC(Oc1ccc(C(=O)c2ccccc2)cc1)C(=O)N1CCOCC1 (stereo not given) | inactive |  |  | 
20 | O=C(Nc1ccc(F)cc1)c1cccc(C(=O)Nc2ccc(F)cc2)c1 | 0.231 µM (active) | 22.5% |  | 
21 | Cc1cc(C(=O)NCCCN2CCN(c3cc(Cl)ccc3C)CC2)n(-c2ccccc2)n1 |  | 12.1% | -3.15% [at 9.22 µM] (inactive) | 
22 | O=C1c2ccccc2C(=O)C1c1ccc(Cl)cc1 | inactive | -2.4% |  | 

Row | Compound | Potency | cell number change | lipid storage change, negative = inhibition | outcome
23 | CCCc1c(C(=O)N/N=C(/C)c2ccncc2)nnn1-c1nonc1N | inactive | 8.62% |  | 
24 | CCOC(=O)N1CCN(C(=O)C2CCN(S(=O)(=O)c3cc(Cl)ccc3Cl)CC2)CC1 | inactive | -24.4% |  | 
25 | CCCC(C(=O)NCCC(C)C)N(Cc1ccc(OC)cc1)C(=O)c1snc(C(N)=O)c1N (stereo not given) | inactive | -7.72% |  | 
26 | Cc1cccc(C)c1N(CC(=O)NCc1ccccc1)C(=O)c1csnn1 | inactive | -7.94% |  | 
27 | COc1ccc(-c2cc(C(=O)NC3CCCC3)no2)cc1 | inactive | 6.09% |  | 
28 | Cc1ccc(NC(=O)CCC(=O)NNS(=O)(=O)c2ccc(Cl)cc2)cc1C | inactive | -13.3% |  | 
29 | CCCOc1cccc(C2/C(=C(\O)c3ccc4c(c3)OCCO4)C(=O)C(=O)N2CCCn2ccnc2)c1 (stereo not given) | inactive | -8.73% |  | 
30 | CCOCc1[nH]c(=S)[nH]c(=O)c1Cc1ccc(OCC)cc1 | inactive | 9.42% |  | 
31 | COc1ccc(C2C(C#N)=C(N)OC3=C2C(=O)CC(C)(C)C3)cc1Cn1nc(C)c([N+](=O)[O-])c1C (stereo not given) | inactive | 4.05% |  | 
32 | Cc1ccccc1NC(=S)C1=C(O)c2sccc2N(C)S1(=O)=O | inactive |  |  | 
33 | Cc1cc(C)cc(N(CC(=O)O)S(=O)(=O)c2c(C)noc2C)c1 | 23.1 µM (active) | 2.34% |  | 
34 | O=[N+]([O-])c1cccc(S(=O)(=O)N2CCCCC2)c1 | inactive | 2.7% |  | 
35 | CCN(CC)C(=O)c1oc2ccc(S(=O)(=O)N3CC(C)CC(C)C3)cc2c1C (stereo not given) | 0.58 µM (active) | 13.1% |  | 
36 | Cc1ccc(S(=O)(=O)N2CCOCC2)cc1NC(=O)COC(=O)CCC(=O)c1ccc(F)cc1 | inactive | 14.2% |  | 
37 | O=C(NCCCN1CCOCC1)c1ccc2c(c1)N(Cc1ccccc1)C(=O)c1ccccc1S2=O (stereo not given) | inactive | -4.72% |  | 
38 | Cc1ccc(C(=O)NNC(=O)CSc2nnc3c(n2)[nH]c2ccc(F)cc23)cc1 | inactive | 6.2% |  | 
39 | O=C(COC(=O)c1ccc[nH]c1=O)NC1CCCc2ccccc21 (stereo not given) | inactive | 6.05% |  | 
40 | CC(c1ccccn1)N(CCN(C)C)C(=S)Nc1cccc(F)c1 (stereo not given) | inactive |  |  | 
41 | CCc1cccc(OCC(=O)Nc2cc(S(=O)(=O)N3CCOCC3)ccc2N2CCCC2)c1 | 13 µM (active) | -12.1% |  | 
42 | Cc1ccc(C(=O)Nc2cccc(C(=O)NC3CCCC3)c2)cc1 | 14.6 µM (active) | 21.4% |  | 
43 | Cc1cc(C)nc(OC(C(=O)O)C(OCc2ccccc2)(c2ccccc2)c2ccccc2)n1 (stereo not given) | inactive | -6.47% |  | 
44 | COCCN1Cc2cccc(C(=O)NC(C)CCc3ccco3)c2C1=O (stereo not given) | inactive | 4.03% |  | 
